Compound activity (PubChem)
Compounds with a hit are over-represented: about 1.2% of the library has one in this group of screens.
gsp antag – antagonists of gsp mutant (McCune-Albright syndrome); gsp-mutant cells, cAMP HTRF, 30 min; Potency, µM (doses to about 76.9 µM), for the others: at the highest dose activity change, negative = inhibition, usual class: inhibitors; 0.4% of 340,000 active; AID 624288; calls by dose curve; cell line not stated here;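 note: intracellular cAMP measured with PDE inhibitor Ro 20-1724 present during compound exposure; potency is the fitted concentration of half-maximal effect; % is set by controls: 0 for no effect and ±100 for the full control effect; nearly all actives have a fitted effect of over 65% in size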
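Cells, 2000/well, grown 16–24 h in DMEM 10% FBS with 0.5 mg/ml G418, then compounds plus […] (300 uM addition stock), 30 min at 37C. cAMP read by HTRF (cAMP-d2 and anti-cAMP antibody-K in lysis buffer) after 30 min RT.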
gsp agonist – gsp mutant agonism; gsp mutant cells, cAMP HTRF, 30 min; Potency, µM (titrated, usually from 76.9 µM), without a hit: at the top dose activation (cAMP increase), most hits filed as activators; 0.13% of 340,000 active; AID 624287; active = well fitted activation curve with a large enough effect; inconclusive = small, poorly fitted or top-dose-only effect, or another doubt; inactive = no such curve, though single readings can be large or run the other way; cell line not stated here;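 note: phosphodiesterase inhibitor Ro 20-1724 added with compounds to block cAMP breakdown; potency is the fitted concentration of half-maximal effect; nearly all actives have a fitted effect of over 60% in size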
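Cells stably selected in G418 were plated at 2000/well, grown 16-24 hr, then given compounds in DMSO with the PDE inhibitor […] (300 uM solution added) for 30 min at 37C; cAMP was read by HTRF.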
MmCpn inh – M. maripaludis TRiC chaperonin inhibition. purified Mm-Cpn ATPase, ADP Transcreener TR-FRET. Potency, µM (top dose mostly 76.9 µM), for inactives: at the top dose activity, negative = inhibition, most hits filed as inhibitors. 0.031% of 330,000 active; active = well fitted inhibition curve with a large enough effect; inconclusive = small, poorly fitted or top-dose-only effect; note: potency is the fitted concentration of half-maximal effect; % is set by controls: 0 for no effect and ±100 for the full control effect; nearly all actives have a fitted effect of over 80% in size
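Reaction buffer contained 30 mM Tris pH 7.4, 100 mM KCl, 5 mM MgCl2 and 1 mM DTT. Mm-CPN (25 nM final) hydrolysed 10 uM ATP over 30 min at 37°C; ADP was read by HTRF.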
TSHR antag – blocks TSH signaling through the human TSH receptor | P16473 | TSHR-expressing cells, TSH-stimulated cAMP HTRF, 2 h; stronger effect = lower value | activity change, negative = inhibition, % at 11.5 µM | 0.2% of 330,000 active | AID 504810;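 active = activity change below a set negative limit, meaning inhibition stronger than a set level, cut at about -70% in these data; inconclusive = activity change between two set negative limits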; note: % is set by controls: 0 for no effect and ±100 for the full control effect
Target sequence (P16473 whole entry, looked up): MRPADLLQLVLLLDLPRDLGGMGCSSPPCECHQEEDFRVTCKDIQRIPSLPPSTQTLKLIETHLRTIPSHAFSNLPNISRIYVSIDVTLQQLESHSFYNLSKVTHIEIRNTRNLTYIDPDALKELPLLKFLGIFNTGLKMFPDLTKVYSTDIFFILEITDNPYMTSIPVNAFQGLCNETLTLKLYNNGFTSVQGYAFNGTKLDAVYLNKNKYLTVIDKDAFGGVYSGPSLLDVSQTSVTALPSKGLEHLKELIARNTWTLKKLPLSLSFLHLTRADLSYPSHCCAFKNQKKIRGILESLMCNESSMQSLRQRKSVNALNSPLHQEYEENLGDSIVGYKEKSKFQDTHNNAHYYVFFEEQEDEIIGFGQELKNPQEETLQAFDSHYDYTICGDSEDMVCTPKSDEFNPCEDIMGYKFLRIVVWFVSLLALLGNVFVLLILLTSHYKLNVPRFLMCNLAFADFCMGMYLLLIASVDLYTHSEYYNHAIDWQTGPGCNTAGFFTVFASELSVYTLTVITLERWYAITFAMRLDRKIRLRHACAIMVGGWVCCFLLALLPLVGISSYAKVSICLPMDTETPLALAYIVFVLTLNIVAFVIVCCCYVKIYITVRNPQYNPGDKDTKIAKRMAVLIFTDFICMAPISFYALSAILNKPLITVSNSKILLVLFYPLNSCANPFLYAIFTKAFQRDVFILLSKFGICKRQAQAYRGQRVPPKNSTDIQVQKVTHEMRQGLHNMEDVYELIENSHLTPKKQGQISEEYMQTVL
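TSHR-expressing cells were treated with compounds, then stimulated with TSH at EC80 (4nM final) for 2 hours at 37 deg C. Cellular cAMP was measured by HTRF competition between lysate cAMP and cAMP-d2 for a cryptate-labelled anti-cAMP antibody.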
uPA surface inh – blocks generation of uPA at the cell surface; cell surface uPA generation assay, qHTS; Potency, µM (top dose mostly 38.3 µM), without a hit: at the highest dose activity change, negative = inhibition, hits mostly inhibitors; 0.31% of 330,000 active; active = well fitted inhibition curve with a large enough effect; inconclusive = small, poorly fitted or top-dose-only effect; inactive = no such curve, though single readings can be large or run the other way; tested in mouse RAW 264.7 cells; note: potency is the fitted concentration of half-maximal effect; % is set by controls: 0 for no effect and ±100 for the full control effect; nearly all actives have a fitted effect of over 55% in size
CCT chaperon mod – changes cytosolic chaperonin activity | purified chaperonin ATPase assay, HTRF ADP detection, 30 min | 0.3% of 360,000 active | activity change, % (concentration not given with the values), hits read low; in the data active = activity change below about -30%; note: % is set by controls: 0 for no effect and ±100 for the full control effect
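TRiC (40 or 20 nM final, by batch activity) in 30 mM Tris pH 7.4, 100 mM KCl, 5 mM MgCl2, 1 mM DTT was treated with compound at 76 uM single dose, then 10 uM ATP, 30 min at 37 °C. ADP was read by HTRF Transcreener.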
An asterisk follows results filed as active; u = inconclusive; x = no result shown; [ ] = dose if it differs, or a comment.

SMILES | gsp antag | gsp agonist | MmCpn inh | TSHR antag | uPA surface inh | CCT chaperon mod
O=C(C1CCCN(Cc2ccc3c(c2)OCO3)C1)N1CCCC1 (centres undefined) | -8% | -22% | 0% | 9 | -2% | -34*
COc1ccc(C(CC(=O)N2CCOCC2)c2c(OC)cc(OC)c3c(-c4ccccc4)cc(=O)oc23)cc1 (centres undefined) | -1% | x | -4% | -82* | 13% | -2
CN(c1ccccc1)S(=O)(=O)c1cccc(NC(=O)c2cccc(C#N)c2)c1 | -28% | 16% | -22% | -30 | 4% | -1
Cc1cccc(-n2c(C)c(-c3ccccc3)[nH]c2=S)c1 | -11% | -5%[15.4 µM] | -3% | 9 | -4% | -6
O=C(NCCCN1CCOCC1)c1ccc(S(=O)(=O)Nc2cccc(C(F)(F)F)c2)cc1 | 5% | 14%[15.4 µM] | 0% | 27 | 4% | -37*
Cc1ccc(N/N=C(/Sc2nnnn2-c2ccccc2)C(=O)c2ccccc2)cc1 | 25µM* | 1% | 3% | 3 | -4% | 2
O=C(Nc1ccc(S(=O)(=O)Nc2nccs2)cc1)c1ccc(F)c(S(=O)(=O)N2CCOCC2)c1 | 1% | u | -10% | -3 | 21% | 2
C=CCSC1=Nc2sccc2C2=NC(=O)CN12 | 15% | 20µM* | 2% | -15 | -8% | -1
COc1ccccc1N1CCN(S(=O)(=O)CCNC(=O)Cc2ccc(F)cc2)CC1 | 13% | -14% | 0% | 6 | 7.1µM* | 2
COc1cccc(N2C(=O)CC(N3CCN(S(=O)(=O)c4ccccc4[N+](=O)[O-])CC3)C2=O)c1 (centres undefined) | -9% | 6% | x | x | -6% | -3
Cn1c2ccccc2c(=O)c2cc(C#CC3(O)CCCCC3)ccc21 | -11% | x | 1% | 11 | 1.3µM* | -2
CC(NC(=O)CN1CCCC1)C12CC3CC(CC(C3)C1)C2 (centres undefined) | 7% | -39% | 2% | 17 | x | -2
O=C(NNC1=NS(=O)(=O)c2ccccc21)c1ccc(Cl)cc1 | 9% | 6% | 0% | -3 | 3.5µM* | -1
CCN1CCN(Cc2ccc(NC(=O)c3ccc(C)c(NC(=O)c4cc(-c5ccc(Br)cc5)n[nH]4)c3)cc2C(F)(F)F)CC1 | 8% | x | 3% | 6 | 13µM* | -2
CCCc1cc(=O)oc2c3c(cc(OCC(=O)N[C@@H](C)C(=O)O)c12)OC(C)(C)CC3 | -22% | 4%[15.4 µM] | -5% | 1 | 4% | -8
CCc1nnc(N/N=C/c2cccs2)n1N | 6% | -19% | 0% | 4 | -12% | -43*
N#Cc1ccc(-c2ccc(OCC(O)Cn3nnc4ccccc43)cc2)cc1 (centres undefined) | 32µM* | -5% | -2% | -35 | 0% | 0
CN(CC(=O)Nc1ccc(F)c(F)c1F)C(=O)C1COc2ccccc2O1 (centres undefined) | 1% | -67% | 2% | -14 | 7% | -1
Cc1c(C(=O)NC2CCCCC2C)oc2ccccc12 (centres undefined) | 7.1µM* | u | 4% | -20 | 0% | -2
Clc1ccc(Oc2cnns2)c(Cl)c1 | 4% | 5% | 0% | 19 | 2% | -5
COc1ccc(C(=O)NC(CCSC)C(=O)NC2CC2)cc1 (centres undefined) | 7% | 6% | 1% | -3 | -20% | 2
CCn1c2ccccc2c2cc(/C=N/n3cn[nH]c3=S)ccc21 | u | 41% | -2% | -10 | -8% | -1
COc1ccc(CCNC(=O)C2CCN(Cc3nc(-c4ccccc4F)oc3C)CC2)cc1OC | -7% | -8% | 2% | 4 | x | -2
CCOc1ccc(-c2cc(C(=O)N3CCN(c4ccccn4)CC3)c3ccccc3n2)cc1 | -4% | 9% | 0% | 10 | x | 1
CC(=O)c1ccc(OCC(=O)NC2CCCCCC2)cc1 | 3% | 15% | -2% | -1 | 1% | -2
SMILES | gsp antag | gsp agonist | MmCpn inh | TSHR antag | uPA surface inh | CCT chaperon mod
COc1ccc2sc(-c3ccc(S(C)(=O)=O)cc3)c(C#CCO)c2c1 | -22% | -1% | u | -78* | -4% | 2
CCNC(=S)Nc1ccc2c(c1)c(=O)n(C)n2CC=C(C)C | x | x | x | x | x | -1
Cc1cccc2nc(CNC(=O)CC3C(=O)NCCN3Cc3cccc(F)c3)cn12 (centres undefined) | -5% | 16% | -1% | 0 | 2% | -43*
COc1cc(OC)c(OC)cc1/C=C1\CC(C)C/C(=C\c2cc(OC)c(OC)cc2OC)C1=O (centres undefined) | u | -71% | 0% | -5 | 8.9µM* | -4
O=c1c(-c2ccccc2)coc2c(CN3CCCC3)c(O)ccc12 | -21% | -2% | 45µM* | 1 | x | -3
COc1ccc(N(C)S(=O)(=O)c2cccc(C(=O)Nc3ccc(-n4cnnn4)cc3)c2)cc1 | 28µM* | 18% | -5% | -32 | -7% | 0
CC/C(=N\NC(=O)c1nnn(-c2nonc2N)c1CN(C)c1ccccc1)c1ccccc1 | 1% | -5% | 1% | -6 | -12% | -67*
OC1(c2cccc(C(F)(F)F)c2)CCN(c2ncnc3c2[nH]c2ccc(F)cc23)CC1 | 25µM* | -27% | x | x | -8% | 2
COc1ccc(CCN2CC(C(=O)NCc3cnn(C)c3)CCC2=O)cc1 (centres undefined) | x | 28% | x | x | x | 2
O=C(NCc1ccccc1)c1sc(=S)n2c1[nH]c(=O)c1ccccc12 | -14% | -8% | 0% | -79* | 2% | -1
CCOc1ccc(-c2[nH]ncc2Oc2ccccc2OCC)c(O)c1 | -1% | 2% | 2% | -1 | 2% | -73*
Cc1c(C(=O)c2ccc(Cl)c(Cl)c2)cnc2cc3c(cc12)OCO3 | -15% | -35% | 0% | -16 | -5% | -1
CC(=O)O[C@H]1C2OC(=O)C(C)=C2[C@@H]2OC(=O)[C@]3(CCC4OC41C)OC23 (some centres undefined) | -5% | x | -1% | 11 | 7.1µM* | -2
CCCCN(C(=O)Cc1ccc(S(=O)(=O)N2CCOCC2)s1)c1c(N)n(CCCC)c(=O)[nH]c1=O | 6% | u | -3% | -5 | 1% | 0
O=C(Nc1ccc(F)c(Cl)c1)Nc1csc2ccccc12 | 35µM* | 8%[15.4 µM] | -3% | -22 | -2% | -1
COCCN(C(=O)CSc1nc2ccc(C)cc2[nH]1)c1c(N)n(Cc2ccccc2)c(=O)[nH]c1=O | -3% | u | 2% | 8 | 1% | -39*
O=C(OCc1ccccc1)N1CCC2CC1c1cc(N3CCN(S(=O)(=O)c4cccc(C(F)(F)F)c4)CC3)ccc12 (centres undefined) | x | -85% | x | x | x | 1
CCOC(=O)C(C#N)C(=N)C1C(=O)OC2CCCCC21 (centres undefined) | x | u | x | x | x | -2
Cc1cccc(NC(=O)C2=C(O)c3ccccc3N(C)S2(=O)=O)c1 | 25µM* | 18% | -1% | 0 | 2% | -2
